PubChem BioAssay (NCI)
This is part of a sample that, as a whole, favours compounds with a hit. Of some 79,000 tested, about 15% had one in any assay. No stated cut-off is given here; in the data, active means growth inhibition above about 70%; inactive means the rest.

Columns and labels:
[1] = NCI Yeast Anticancer Drug Screen. Data for the rad50 strain (AID 155);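 further: 0% = growth of vehicle-only cultures of the same strain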; conditions: S. cerevisiae rad50 strain growth inhibition; at 50.0 µM; hits give high values
Outline: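 Inhibition values express reduced yeast growth in compound-treated cultures relative to vehicle-treated controls.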

[2] = NCI Yeast Anticancer Drug Screen. Data for the mec2-1 strain (AID 157); conditions: S. cerevisiae mec2-1 strain, at 50.0 µM, hits give high values
Outline: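 Using mec2-1 yeast: add compound, measure growth, express inhibition versus vehicle-treated cultures.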

[3] = NCI Yeast Anticancer Drug Screen. Data for the sgs1 mgt1 strain (AID 161);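 further: 0% = growth of cultures given vehicle only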; conditions: S. cerevisiae sgs1 mgt1 strain, at 50.0 µM, hits give high values
Outline: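 This yeast growth screen uses a strain with defined DNA-repair lesions; compound-treated growth is compared with vehicle-treated growth.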

[4] = NCI Yeast Anticancer Drug Screen. Data for the cln2 rad14 strain (AID 165);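 further: 0% = growth equal to vehicle treated cultures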; conditions: S. cerevisiae cln2 rad14 strain, at 50.0 µM, hits give high values
Outline: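 Yeast strain cln2 rad14, bearing defects in cell cycle control and DNA repair, serves as the test system; values reflect growth inhibition compared with vehicle.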

[5] = NCI Yeast Anticancer Drug Screen. Data for the bub3 strain (AID 167); conditions: S. cerevisiae bub3 mutant strain, at 50.0 µM, hits give high values
Outline: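 Steps: expose the mutant yeast strain to compound; grow alongside vehicle-treated cultures; measure growth; express inhibition against the vehicle cultures.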

[6] = NCI Yeast Anticancer Drug Screen. Data for the mlh1 rad18 strain (AID 175); conditions: S. cerevisiae mlh1 rad18 strain growth inhibition; at 50.0 µM; hits give high values
Outline: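 Steps: expose repair-defective yeast to compound; measure growth; express inhibition against vehicle-treated controls.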

Measured: growth inhibition

COc1ccc(OC2OC(CO)C(OCc3ccccc3)C(OCc3ccccc3)C2OCc2ccccc2)cc1 (stereo not given)
inactive: [1] 5.6% | [2] -11.7% | [3] -11.7% | [4] 2.4% | [5] -33.6% | [6] -42.8%

CCOC(=O)C1=C(C)N(NC(=O)Nc2ccccc2)C2(N)N(NC(=O)Nc3ccccc3)C(C)=C(C(=O)OCC)C12C(=O)OCC (stereo not given)
inactive: [1] -28.1% | [2] -44.5% | [3] -42% | [4] -20.7% | [5] -7.6% | [6] -15.8%

C1=[N+](c2ccccc2)CCN1c1ccccc1
inactive: [1] -0.7% | [2] -18.9% | [3] -22.1% | [4] -27.3% | [5] -32.1% | [6] -20.5%

O=[N+]([O-])c1ccccc1C1SCc2nc3ccccc3n21 (stereo not given)
inactive: [1] 25.2% | [2] 10.2% | [3] 31.8% | [4] 30.5% | [5] 44.5% | [6] 12.3%

Nc1ncncc1Oc1ccccc1
inactive: [1] 8.25% | [2] -5.35% | [3] -0.2% | [4] -33.6% | [5] 4.05% | [6] -14.4%

O/N=C1\CC2CC1C1CC3(CC3)C21 (stereo not given)
inactive: [1] -6.85% | [2] -9.6% | [3] -0.15% | [4] -0.9% | [5] -22.2% | [6] 20.6%

Cc1cc(N)c(NC2OC(CO)C(O)C2O)cc1C (stereo not given)
inactive: [1] -25.1% | [2] 0.8% | [3] 4.75% | [4] -43.1% | [5] 41.1% | [6] 19.7%

OCC(O)CS (stereo not given)
inactive: [1] -15.2% | [2] 0.1% | [3] -4.8% | [4] 36.1% | [5] -4.5% | [6] -15.5%

O=c1cc(-c2ccc3ccccc3n2)oc2ccccc12
inactive: [1] -16.4% | [2] 2.5% | [3] 3.7% | [4] 28.3% | [5] -1.95% | [6] -4.2%

Nc1[nH]n(-c2ccccc2)c(=O)c1/C=N/C(=S)NC1CCCCC1
inactive: [1] -79% | [2] -43.7% | [3] -61% | [4] -63.2% | [5] -47.8% | [6] -67.9%

CCC(C)(C1CCC(=O)CC1)C1CCC(=O)CC1
inactive: [1] 33.6% | [2] -5.75% | [3] -0.7% | [4] -7% | [5] -0.75% | [6] 7.85%

CCOC(=O)NC(Nc1cc(Cl)ccc1OC)(C(F)(F)F)C(F)(F)F
inactive: [1] 2.5% | [2] -10.5% | [3] -26.1% | [4] 9.65% | [5] 6.85% | [6] -5.2%

O=C(NC12CC3CC(CC(C3)C1)C2)C(O)C(O)C(O)C(O)CO (stereo not given)
inactive: [1] -16.6% | [2] -1.75% | [3] 20.1% | [4] 0.9% | [5] 5.6% | [6] 2.65%

CC1(C)[C@@H]2C[C@H]1C(Cc1ccccc1C[C@H]1c3cc(-c4ccccn4)ncc3[C@H]3C[C@@H]1C3(C)C)c1cc(-c3ccccn3)ncc12 (stereo not given in full)
inactive: [1] 43.3% | [2] 39.3% | [3] 10.4% | [4] 24.4% | [5] 12.2% | [6] -32.4%

CC(=O)OC(C)C(=O)C1c2cccc(O)c2C(=O)c2c(O)cc(C)cc21 (stereo not given)
inactive: [1] 35.6% | [2] 19.1% | [3] 19.9% | [4] 31.4% | [5] 23.9% | [6] 26.6%

C/[N+]([O-])=N/COC1OC(COC2OCC(O)C(O)C2O)C(O)C(O)C1O (stereo not given)
inactive: [1] 7.5% | [2] -0.4% | [3] 25.6% | [4] 13.8% | [5] 8.85% | [6] 3.7%

CC(=O)NC1CON(C(C)=O)C1=O (stereo not given)
inactive: [1] 2.75% | [2] 0.65% | [3] -9.85% | [4] -54.4% | [5] 2.7% | [6] -6.75%

O=C(CSC1=NCCN1)c1ccccc1
inactive: [1] -17.9% | [2] 6.3% | [3] -27.1% | [4] -57.9% | [5] 8.55% | [6] 11.6%

Cc1ccc(SCC(CF)OC(C)n2cnc3c(=O)[nH]c(N)nc32)cc1 (stereo not given)
inactive: [1] 9.8% | [2] 6.1% | [3] -27.4% | [4] 23.4% | [5] 7.55% | [6] -46.5%

O=c1ccocc1OC1OC(CO)C(O)C(O)C1O (stereo not given)
inactive: [1] -3.95% | [2] -26.4% | [3] -21.1% | [4] -1.35% | [5] -32.3% | [6] -23.1%
